In all, about 5,500 compounds went through this assay and about 2,000 (36%) were called active. Not shown: some 18% with an inconclusive outcome. This is one part of the list. Unmarked numbers belong to inactive results. No stated cut-off is given here; in the data, active means normalized growth mostly below about 0.91 (no sharp cut-off); inconclusive means no clear call, values can overlap the other calls; inactive means mostly above about 0.92.
Assay: chemical genetic growth profiling, strain panel (AID 1159580);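 further: tested at 20 µM; growth read once vehicle control cultures reached saturation at 30 °C; 1 = growth at the plate median or of vehicle wells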
Conditions: S. cerevisiae deletion strains, growth OD

For `CC(=CC1CCC(C)C2CCC(C)=C12)C(=O)O` (stereo not given), the normalized growth (locus YAL021C, strain ccr4, stronger effect = lower value) was 0.948, the normalized growth (locus YAL026C, strain drs2, stronger effect = lower value) was 0.904 (active) and the normalized growth (locus YAL030W, strain snc1, stronger effect = lower value) was 0.93. For the same molecule, the normalized growth (locus YBL061C, strain skt5, stronger effect = lower value) was 0.931, the normalized growth (locus YBR009C, strain hhf1, stronger effect = lower value) was 0.958 and the normalized growth (locus YBR023C, strain chs3, stronger effect = lower value) was 0.929. The normalized growth (locus YBR171W, strain sec66, stronger effect = lower value) was 0.876 (active), the normalized growth (locus YBR231C, strain swc5, stronger effect = lower value) was 0.923 and the normalized growth (locus YBR279W, strain paf1, stronger effect = lower value) was 0.95. The normalized growth (locus YCL011C, strain gbp2, stronger effect = lower value) was 0.986, the normalized growth (locus YCL016C, strain dcc1, stronger effect = lower value) was 0.927 and the normalized growth (locus YCL069W, strain vba3, stronger effect = lower value) was 0.956. The normalized growth (locus YCR088W, strain abp1, stronger effect = lower value) was 0.938, the normalized growth (locus YDL005C, strain med2, stronger effect = lower value) was 0.953 and the normalized growth (locus YDL040C, strain nat1, stronger effect = lower value) was 0.935. The normalized growth (locus YDR001C, strain nth1, stronger effect = lower value) was 0.943, the normalized growth (locus YDR069C, strain doa4, stronger effect = lower value) was 0.931 and the normalized growth (locus YDR137W, strain rgp1, stronger effect = lower value) was 0.573 (active). For the same molecule, the normalized growth (locus YDR159W, strain sac3, stronger effect = lower value) was 0.888, the normalized growth (locus YDR195W, strain ref2) was 1.12 and the normalized growth (locus YDR297W, strain sur2, stronger effect = lower value) was 0.943. For the same molecule, the normalized growth (locus YDR334W, strain swr1, stronger effect = lower value) was 0.927, the normalized growth (locus YDR335W, strain msn5, stronger effect = lower value) was 0.944 and the normalized growth (locus YDR392W, strain spt3, stronger effect = lower value) was 0.373 (active). For the same molecule, the normalized growth (locus YEL003W, strain gim4, stronger effect = lower value) was 0.958, the normalized growth (locus YEL037C, strain rad23, stronger effect = lower value) was 0.942 and the normalized growth (locus YEL061C, strain CIN8 (second series), stronger effect = lower value) was 0.947. The normalized growth (locus YER015W, strain faa2, stronger effect = lower value) was 0.971, the normalized growth (locus YER016W, strain bim1, stronger effect = lower value) was 0.936 and the normalized growth (locus YER111C, strain swi4, stronger effect = lower value) was 0.923. For the same molecule, the normalized growth (locus YER155C, strain BEM2 (second series), stronger effect = lower value) was 0.873, the normalized growth (locus YFR010W, strain ubp6, stronger effect = lower value) was 0.965 and the normalized growth (locus YGL167C, strain pmr1, stronger effect = lower value) was 0.892 (active). For the same molecule, the normalized growth (locus YGL173C, strain kem1, stronger effect = lower value) was 0.891 (active), the normalized growth (locus YGL227W, strain vid30, stronger effect = lower value) was 0.952 and the normalized growth (locus YGL240W, strain doc1, stronger effect = lower value) was 0.941. It also gave a normalized growth (locus YGL253W, strain hxk2, stronger effect = lower value) of 0.937, a normalized growth (locus YHR013C, strain ard1, stronger effect = lower value) of 0.954 and a normalized growth (locus YHR027C, strain rpn1, stronger effect = lower value) of 0.956. It also gave a normalized growth (locus YHR142W, strain chs7, stronger effect = lower value) of 0.901, a normalized growth (locus YJL092W, strain hpr5, stronger effect = lower value) of 0.93 and a normalized growth (locus YJL095W, strain BCK1 (second series), stronger effect = lower value) of 0.927. The normalized growth (locus YJL115W, strain asf1, stronger effect = lower value) was 0.965, the normalized growth (locus YJL129C, strain trk1, stronger effect = lower value) was 0.799 (active) and the normalized growth (locus YJL154C, strain vps35, stronger effect = lower value) was 0.934. For the same molecule, the normalized growth (locus YJL164C, strain tpk1, stronger effect = lower value) was 0.923, the normalized growth (locus YJL166W, strain qcr8, stronger effect = lower value) was 0.917 and the normalized growth (locus YKL160W, strain elf1, stronger effect = lower value) was 0.939. The normalized growth (locus YKR026C, strain gcn3, stronger effect = lower value) was 0.939, the normalized growth (locus YKR091W, strain srl3, stronger effect = lower value) was 0.93 (active) and the normalized growth (locus YLL001W, strain dnm1, stronger effect = lower value) was 0.966. For the same molecule, the normalized growth (locus YLL026W, stronger effect = lower value) was 0.946, the normalized growth (locus YLL041C, strain sdh2, stronger effect = lower value) was 0.955 and the normalized growth (locus YLR027C, strain aat2, stronger effect = lower value) was 0.953. The normalized growth (locus YLR221C, strain rsa3, stronger effect = lower value) was 0.943, the normalized growth (locus YLR258W, strain gsy2, stronger effect = lower value) was 0.941 and the normalized growth (locus YLR262C, strain YPT6 (second series), stronger effect = lower value) was 0.591 (active). For the same molecule, the normalized growth (locus YLR320W, strain mms22, stronger effect = lower value) was 0.779 (active), the normalized growth (locus YLR342W, strain FKS1, stronger effect = lower value) was 0.887 (active) and the normalized growth (locus YLR357W, strain rsc2, stronger effect = lower value) was 1.01. For the same molecule, the normalized growth (locus YLR370C, strain arc18, stronger effect = lower value) was 0.906 (active), the normalized growth (locus YLR384C, strain iki3, stronger effect = lower value) was 0.926 and the normalized growth (locus YML120C, strain ndi1, stronger effect = lower value) was 0.968. For the same molecule, the normalized growth (locus YMR058W, strain fet3, stronger effect = lower value) was 0.937, the normalized growth (locus YMR125W, strain sto1, stronger effect = lower value) was 0.937 and the normalized growth (locus YMR129W, stronger effect = lower value) was 0.928. The normalized growth (locus YMR205C, strain PFK2, stronger effect = lower value) was 0.859 (active), the normalized growth (locus YMR231W, strain pep5, stronger effect = lower value) was 0.898 (active) and the normalized growth (locus YNL071W, strain lat1, stronger effect = lower value) was 0.875 (active). It also gave a normalized growth (locus YNL209W, strain ssb2, stronger effect = lower value) of 0.978, a normalized growth (locus YNL248C, strain rpa49, stronger effect = lower value) of 0.972 and a normalized growth (locus YNL322C, strain KRE1 (second series), stronger effect = lower value) of 0.94. It also gave a normalized growth (locus YNR049C, strain mso1, stronger effect = lower value) of 0.941, a normalized growth (locus YOR001W, strain rrp6, stronger effect = lower value) of 0.942 and a normalized growth (locus YOR070C, strain gyp1, stronger effect = lower value) of 0.943. It also gave a normalized growth (locus YOR080W, strain dia2, stronger effect = lower value) of 0.961, a normalized growth (locus YOR083W, strain WHI5, stronger effect = lower value) of 0.933 and a normalized growth (locus YOR106W, strain vam3, stronger effect = lower value) of 0.914. The normalized growth (locus YOR265W, strain rbl2, stronger effect = lower value) was 0.956, the normalized growth (locus YOR270C, strain vph1, stronger effect = lower value) was 0.727 (active) and the normalized growth (locus YOR290C, strain snf2, stronger effect = lower value) was 0.918. For the same molecule, the normalized growth (locus YPL051W, strain arl3, stronger effect = lower value) was 0.907 (active), the normalized growth (locus YPL078C, strain atp4, stronger effect = lower value) was 0.946 and the normalized growth (locus YPL106C, strain sse1, stronger effect = lower value) was 1.04. The normalized growth (locus YPL240C, strain hsp82, stronger effect = lower value) was 0.925 (active).

From PubChem BioAssay AID1159580 (chemical genetic matrix, 2015)
